Sampled rows, rich in hits. Any-hit rate of the full collection: about 12%.
JMJD2A Tudor: blocks the human JMJD2A Tudor domain; O75164; AlphaScreen JMJD2A-Tudor / H3K4me3 peptide binding; Potency, µM (doses to about 114 µM), for inactives: top-dose activity change, negative = inhibition, most hits filed as inhibitors; hit rate 4.4% among 390,000; AID 504339; also: potency is read from the fitted curve at half-maximal effect; % is scaled to controls: 0 for no effect and ±100 for the full control effect; nearly all actives have a fitted effect of over 50% in size
HP1b binding inh: inhibitors of HP1-beta chromodomain binding to methylated histone tails | P83916 | hit rate 0.56% among 390,000 | Potency, µM (doses to about 114 µM), inactives show at the top dose activity change, negative = inhibition, most hits filed as inhibitors | AlphaScreen HP1-beta / biotin-H3K9me3 peptide binding; also: potency is read from the fitted curve at half-maximal effect; nearly all actives have a fitted effect of over 70% in size
Target sequence (P83916 whole entry, looked up): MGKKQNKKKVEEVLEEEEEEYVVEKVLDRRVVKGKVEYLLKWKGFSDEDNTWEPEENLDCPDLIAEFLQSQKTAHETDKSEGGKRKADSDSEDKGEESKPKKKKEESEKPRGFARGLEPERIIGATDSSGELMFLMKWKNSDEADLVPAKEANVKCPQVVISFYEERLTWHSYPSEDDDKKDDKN
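AlphaScreen: HP1-beta (50 nM) preformed 30 min with biotin-H3(1-18)K9me3 peptide (50 nM) in PBS pH 7.4, 0.01% Tween-20. Compound added for 30 min at RT, then streptavidin donor/nickel chelate acceptor beads (10 ug/mL) for 30 min.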
G9a inh: G9a (human) methyltransferase inhibition; Potency, µM (doses to about 102 µM), for the others: at the top dose activity, negative = inhibition, actives largely listed as inhibitors; hit rate 8.8% among 350,000; G9a H3K9 monomethylation, AlphaScreen, 2 h; Q96KQ7; AID 504332; also: potency is read from the fitted curve at half-maximal effect; % is scaled to controls: 0 for no effect and ±100 for the full control effect; nearly all actives have a fitted effect of over 75% in size
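G9a (20 nM) preincubated 15 min RT with compounds, then 500 nM biotinylated H3K9 peptide and 20 uM SAM added; 2 h RT reaction. Monomethyl-H3K9 product detected by AlphaScreen with anti-H3K9me1 antibody, streptavidin donor and anti-rabbit IgG acceptor beads.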
PLK1 PBD inh: PLK1 (human) polo-box domain binding inhibition; P53350; Plk1 PBD binding of FITC phosphopeptide, fluorescence polarization; Potency, µM, for the others: max response, negative = inhibition, actives largely listed as inhibitors; hit rate 2.8% among 360,000; also: potency is read from the fitted curve at half-maximal effect; series mostly up to about 57 µM; % is scaled to controls: 0 for no effect and ±100 for the full control effect; nearly all actives have a fitted effect of over 65% in size
BAZ2B block: inhibitors of human BAZ2B bromodomain; AlphaScreen BAZ2B-H3K14Ac peptide displacement; Potency, µM (highest dose often 114 µM), for inactives: at the top dose activity change, negative = inhibition, most hits filed as inhibitors; hit rate 4.4% among 360,000; AID 504333; also: potency is read from the fitted curve at half-maximal effect; % is scaled to controls: 0 for no effect and ±100 for the full control effect; nearly all actives have a fitted effect of over 60% in size
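AlphaScreen displacement of biotin-H3(5-23)K14Ac peptide (50 nM final) from BAZ2B (50 nM final) in PBS pH 7.4, 0.01% Tween-20; complex preformed 30 min RT, then compounds (top 110 uM) 30 min RT, beads 20 min dark.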
PI5P4K alpha inh: blocks human PI5P4K alpha kinase activity | P48426 | max response, % | AID 652105 | PI5P4Kalpha enzyme, ADP-Glo luminescence, 60 min; active compounds read low | hit rate 1.2% among 330,000; active = max response of -50% or lower; inconclusive = between -30% and -50%; inactive = -30% or higher; also: value at the top dose of about 77 µM; % is scaled to controls: 0 for no effect and ±100 for the full control effect
Target sequence (P48426 whole entry, looked up): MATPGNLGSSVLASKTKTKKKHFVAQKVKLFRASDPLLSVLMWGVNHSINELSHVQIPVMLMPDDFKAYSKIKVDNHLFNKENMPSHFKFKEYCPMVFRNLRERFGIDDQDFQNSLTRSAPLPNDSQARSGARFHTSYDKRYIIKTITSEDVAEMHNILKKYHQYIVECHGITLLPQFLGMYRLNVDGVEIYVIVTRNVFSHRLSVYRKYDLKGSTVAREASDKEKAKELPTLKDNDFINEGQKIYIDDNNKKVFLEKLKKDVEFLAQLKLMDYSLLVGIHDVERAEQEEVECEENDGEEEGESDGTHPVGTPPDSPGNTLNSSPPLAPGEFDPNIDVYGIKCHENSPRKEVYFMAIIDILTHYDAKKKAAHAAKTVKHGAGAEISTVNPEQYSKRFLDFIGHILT
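Quantitative HTS of the MLSMR library against PI5P4Kalpha with substrate. ATP added last at 5 microM final; room temperature, 60 minutes. Remaining ATP depleted, ADP converted and read as luminescence.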
Numbers without * were called inactive; ! = not active in a repeat; [ ] = remark or other dose. Unless noted, calls follow the shape of the dose curve; as a rule, active = well fitted curve in the direction sought with a large enough effect; inconclusive = small, poorly fitted or top-dose-only effect, or another doubt; inactive = no such curve, though single readings can be large; an effect the other way counts as inactive or inconclusive.

Cc1ccc(-c2n[nH]c(=S)n2-c2ccccc2)cc1 was read as JMJD2A Tudor 20µM*, HP1b binding inh 2%, G9a inh 1.3µM*, PLK1 PBD inh -18%, BAZ2B block 10% and PI5P4K alpha inh 4.
`C=C(C)CSc1nnc([C@@H](N)Cc2c[nH]c3ccccc23)o1` gave JMJD2A Tudor -33%, HP1b binding inh 41%, PLK1 PBD inh -7%, BAZ2B block -28% and PI5P4K alpha inh 2.
For CC1CCCN(CC(=O)c2ccc(Cl)c(Cl)c2)C1 (centres undefined) the results were JMJD2A Tudor -6%, HP1b binding inh 65%, G9a inh 25µM*, PLK1 PBD inh -9%, BAZ2B block inconclusive and PI5P4K alpha inh -6.
`Fc1ccc(CCNCc2cccc(Cl)c2)cc1` gave JMJD2A Tudor -3%, HP1b binding inh 18%, G9a inh 3%[0.501 µM], PLK1 PBD inh 2% and BAZ2B block -2%.
For CCCCn1c(O)c(C(C)=NCc2ccc3c(c2)OCO3)c(=O)[nH]c1=O the results were JMJD2A Tudor 89µM*, HP1b binding inh -9%, PLK1 PBD inh inconclusive, BAZ2B block 1% and PI5P4K alpha inh -1.
Screening CCCCCn1c(SCCCC)nc2c1c(=O)[nH]c(=O)n2C returned JMJD2A Tudor inconclusive, HP1b binding inh -36%, G9a inh inconclusive, PLK1 PBD inh 27µM*, BAZ2B block -3% and PI5P4K alpha inh -15.
`O=Cc1ccc(O)c(O)c1` gave JMJD2A Tudor 22µM*, HP1b binding inh 28%, G9a inh inconclusive, PLK1 PBD inh -4%, BAZ2B block 56µM* and PI5P4K alpha inh -1.
O=c1[nH]c(=O)n(-c2ccccc2)c(O)c1/C=C/C=Nc1ccccc1 was read as JMJD2A Tudor -15%, HP1b binding inh 28%, G9a inh 6%[59 µM], PLK1 PBD inh 47%, BAZ2B block -7% and PI5P4K alpha inh -14.
For CC(C)(C)NCC(O)c1ccccc1Cl (centres undefined) the results were G9a inh 33%[59 µM].
Cc1cccc(-n2c(O)c(C=Nc3ccc(Br)cn3)c(=O)[nH]c2=O)c1 was read as JMJD2A Tudor 10µM*, HP1b binding inh 11%, PLK1 PBD inh 6µM*, BAZ2B block 1% and PI5P4K alpha inh -26.
O=c1[nH]c(O)c(C=NCCc2ccccc2)c(=O)[nH]1 was read as JMJD2A Tudor -14%, HP1b binding inh 22%, PLK1 PBD inh 8%, BAZ2B block 0% and PI5P4K alpha inh 3.
CCOc1ccccc1N=Cc1c(O)n(C)c(=O)n(C)c1=O was read as JMJD2A Tudor -5%, HP1b binding inh 46%, G9a inh 50µM*, PLK1 PBD inh -2%, BAZ2B block 1% and PI5P4K alpha inh 6.
For Cc1ccccc1NC(=S)NC(NC(=O)CF)C(Cl)(Cl)Cl (centres undefined) the results were JMJD2A Tudor 3%, HP1b binding inh 32%, G9a inh -1%[59 µM], PLK1 PBD inh -11%, BAZ2B block -21% and PI5P4K alpha inh -2.
`CC(C)[C@]1(O)[C@@H](OC(=O)c2ccc[nH]2)[C@@]2(O)[C@@]3(C)C[C@]4(O)O[C@@]5([C@H](O)[C@@H](C)CC[C@]35O)[C@@]2(O)C41C` gave JMJD2A Tudor -12%, HP1b binding inh 29% and G9a inh 39%[59 µM].
Screening NC(=O)C1CCN(/C=C2\C(=O)NC(=O)N(Cc3ccco3)C2=O)CC1 returned JMJD2A Tudor 79µM*, HP1b binding inh inconclusive, G9a inh inconclusive, PLK1 PBD inh inconclusive, BAZ2B block inconclusive and PI5P4K alpha inh -61*.
For C[C@H]1CN([C@@H](C)CO)C(=O)c2cc(NC(=O)Nc3cccc4ccccc34)ccc2O[C@@H]1CN(C)Cc1ccc(-c2ccccc2)cc1 the results were JMJD2A Tudor inconclusive, HP1b binding inh -5%, PLK1 PBD inh -16% and PI5P4K alpha inh 24.
`O=S1(=O)N(Cc2ccccc2)CCCN1Cc1ccc(F)cc1Cl` gave JMJD2A Tudor 92%, HP1b binding inh 130%, G9a inh 73%[59 µM] and BAZ2B block 99%.
For CC(=O)OCC1=C(C(=O)O)N2C(=O)C(NC(=O)CCCC(N)C(=O)O)C2SC1 (centres undefined) the results were G9a inh 8%[2.33 µM].
Screening CCCCCC(O)C1C(=O)OC(C)C(O)\C=C/C=C\C=C/C=C\C=C(\C)C(O)C(O)C(O)CC(O)CC(O)CC(O)CC(O)CC1O (centres undefined) returned G9a inh -20%[12.7 µM].
`CCn1cc(C(=O)O)c(=O)c2cc(F)c(N3CCNCC3)cc21` gave G9a inh 8.9µM*! and BAZ2B block -8%.
For O=C1NC(=S)NC(=O)C1Cc1ccccc1 the results were JMJD2A Tudor 89µM*, HP1b binding inh inconclusive, PLK1 PBD inh inconclusive and PI5P4K alpha inh inconclusive.
`COc1ccc(Cn2c(O)c(/C=N/NC(=O)c3ccncc3)c(=O)[nH]c2=O)cc1` gave JMJD2A Tudor inconclusive, HP1b binding inh 48%, G9a inh inconclusive, PLK1 PBD inh -9%, BAZ2B block inconclusive and PI5P4K alpha inh inconclusive.
`O=C1NC(=O)N(CCC2=CCCCC2)C(=O)/C1=C\c1cccs1` gave JMJD2A Tudor inconclusive, HP1b binding inh 24%, G9a inh inconclusive, PLK1 PBD inh 1.1µM*, BAZ2B block inconclusive and PI5P4K alpha inh inconclusive.
Cc1cccc(C(O)(C(=O)NNC(=O)CN2CCN(C)CC2)c2cccc(C)c2)c1 was read as JMJD2A Tudor -9%, HP1b binding inh 11%, G9a inh 71µM*, PLK1 PBD inh -1%, BAZ2B block -3% and PI5P4K alpha inh -2.
For COc1ccc2[nH]cc(CCN=C(N)N)c2c1 the results were JMJD2A Tudor -7%, HP1b binding inh 32%, G9a inh inconclusive, PLK1 PBD inh -6%, BAZ2B block inconclusive and PI5P4K alpha inh 4.
For CCS(=O)(=O)N1CCN(C2CCC(C)CC2)CC1 (centres undefined) the results were JMJD2A Tudor 6.3µM*, HP1b binding inh inconclusive, G9a inh 5.6µM*, PLK1 PBD inh -6% and BAZ2B block 56µM*.

Compound activity (PubChem)
